Measurements taken from PubChem BioAssay (EPA / NIEHS).
The source holds several records for some structures; these can differ, active in one and inactive in another. Activity calls are given as the source filed them. How the source made its calls: active means hit-call score of the fitted dose curve at least 0.9, where 1 is the maximum; inactive means score below 0.9.

test: APR_HepG2_P-H2AX_72hr: Apredica 72-hour HepG2 Assay for H2AX Phosphorylation (AID 2282916); conditions: imaging, actives raise or lower the signal
Method: APR_HepG2_72hr is a cell-based, multiplexed-readout assay that uses HepG2, a human liver cell line, with measurements taken at 72 hours after chemical dosing in a 384-well plate.APR_HepG2_P-H2AX_72hr is one of 10 assay component(s) measured or calculated from the APR_HepG2_72hr assay. It is designed to make measurements of dna content, a form of viability reporter, as detected with fluorescence intensity signals by HCS Fluorescent Imaging technology.Data from the assay component APR_HepG2_P-H2AX_72hr was analyzed into 1 assay endpoint. This assay endpoint, APR_HepG2_P-H2AX_72hr, was analyzed with bidirectional fitting relative to DMSO as the negative control and baseline of activity. Using a type of viability reporter, measures of protein for gain or loss-of-signal activity can be used to understand the signaling at the pathway-level as they relate to the gene . Furthermore, this assay endpoint can be referred to as a primary readout, because this assay has produced multiple assay endpoints where this one serves a signaling function. To generalize the intended target to other relatable targets, this assay endpoint is annotated to the dna binding intended target family, where the subfamily is cellular response to DNA damage stimulus.
Cells were treated with dimethyl sulfoxide (DMSO) as a solvent control at a final concentration of 0.5% v/v or with compounds in DMSO with a resulting final DMSO concentration of 0.5% v/v. Compound treatment was done at concentrations of 0.39, 0.78, 1.56, 3.12, 6.24, 12.5, 25, 50, 100, and 200 uM in duplicate on each plate. Cells were treated with compounds for 1, 24, or 72 hr. Carbonyl […] m-chloro-phenylhydrazone (CCCP) and taxol were used as positive controls for mitochondrial function and cytoskeletal stability, respectively; DMSO served as the negative control for this experiment. Cells were fixed by the direct addition of 50 uL formaldehyde in Hank's Balanced Salt Solution (HBSS) to a final concentration of 3.7%. After incubation in the fixation medium for 30 min at room temperature (293-298 K), cells were rinsed twice with HBSS and treated with cell permeabilization buffer (16 uL of 0.5% Triton X-100) for 10 min at room temperature (293-298 K) before labeling. For mitochondrial membrane potential and mitochondrial measurements, pre-fixed cells were incubated with 50 uL of MitoTracker Red CMXRos (Invitrogen) at a concentration of 250 nM for 30 min before fixation. In the remaining cases, post-fixed cells were labeled by incubation with a multiplexed mixture of primary antibodies in HBSS for 60 min at room temperature (293-298 K) to detect immunoreactivity of c-Jun (1:500), phospho-histone H3 (1:100), phospho-histone H2A.x (1:200), p53 (1:400), alpha-tubulin (1:200) and Hoechst 33342 (2 ug/mL). Cells were labeled for multiplexed imaging on two separate plates: a) Hoechst 33342, MitoTracker Red, phospho-histone H3, and alpha-tubulin, and b) Hoechst 33342, phospho-histone H2A.x, and c-Jun. A final rinse with HBSS (50 uL) was performed before analysis. The primary and secondary antibodies for the proteins were phospho-histone H3 (rabbit anti-phospho-histone H3 and FITC-donkey anti-rabbit IgG), phospho-histone H2A.x (mouse anti-phospho-histone H2A.x and FITC-donkey anti-mouse IgG), c-Jun (rabbit anti-phospho-c-Jun and Cy3-donkey anti-rabbit IgG), p53 (sheep anti-p53 and Cy5-donkey anti-sheep IgG), alpha-tubulin (mouse anti-alpha-tubulin and Cy5-donkey anti-mouse IgG). These antibodies are available as the CellCiphr HepG2 assay kit (Millipore).Digital images of each well were captured using a Cellomics ArrayScan VTI (Thermo Scientific Cellomics) (0.8 NA objective, 0.63x optical coupler, and XF-93 filter set) at 20x magnification. The images were acquired using the autofocus feature of the ArrayScan instrument, which entails the following steps. First, the camera focuses on channel 1 (Hoechst 33342), where nuclei are identified. Second, a Z offset of 1 um is used for capturing mitochondria (MitoTracker Red). […]

| SMILES | outcome | AC50 |
| --- | --- | --- |
| O=c1[nH]c(=O)[nH]c(=O)[nH]1 | inactive | – |
| CC(C)(C)CC(C)(C)c1ccc(O)cc1 | inactive | – |
| CN(C)N=O | inactive | – |
| CCC(C)(C)c1ccc(O)c(C(C)(C)CC)c1 | inactive | – |
| O=C1C2(Cl)C3(Cl)C4(Cl)C(Cl)(Cl)C5(Cl)C3(Cl)C1(Cl)C5(Cl)C24Cl (centres undefined) | – | 113 µM (active) |
| CC12CC1(C)C(=O)N(c1cc(Cl)cc(Cl)c1)C2=O (centres undefined) | inactive | – |
| C=C(C)C(=O)[O][Sn]([CH2]CCC)([CH2]CCC)[CH2]CCC | – | 0.0519 µM (active) |
| ClCC(Cl)CCl | inactive | – |
| Cc1ccccc1N | inactive | – |
| Oc1cccc2cccnc12 | – | 16.9 µM (active) |
| ClC1(Cl)C2(Cl)C3(Cl)C4(Cl)C(Cl)(Cl)C5(Cl)C3(Cl)C1(Cl)C5(Cl)C24Cl (centres undefined) | inactive | – |
| NC(=O)O | – | 4.73 µM (active) |
| CCC(=O)C(CC(C)N(C)C)(c1ccccc1)c1ccccc1 (centres undefined) | – | 73.5 µM (active) |
| CC(=O)[O][Hg][c]1ccccc1 | – | 3.55 µM (active) |
| C=CC(=O)OCCCCCC(C)C | inactive | – |
| O=C(Nc1ccc2[nH]ccc2c1)c1cc2cc(F)ccc2n1Cc1cccc(F)c1 | – | 27.8 µM (active) |
| C[C@@H]1C[C@@H]([C@H](O)CC2CC(=O)NC(=O)C2)C(=O)[C@@H](C)C1 | inactive | – |
| CC(C)(c1ccccc1)c1ccc(O)c(C(C)(C)c2ccccc2)c1 | inactive | – |
| CCN1CCC2(CC1)COc1cc3c(cc12)N(C(=O)c1ccc(-c2ccc(-c4nnc(C)o4)cc2C)cc1)CC3 | – | 41.7 µM (active) |
| O=C(O)C(F)(F)C(F)(F)C(F)(F)C(F)(F)C(F)(F)C(F)(F)F | – | 13.6 µM (active) |
| COc1cc(-c2ccc(N)c(OC)c2)ccc1N | inactive | 24.8 µM (active) |
| O=C(O)C(F)(F)C(F)(F)C(F)(F)C(F)(F)C(F)(F)C(F)(F)C(F)(F)C(F)(F)C(F)(F)C(F)(F)F | – | 90.6 µM (active) |
| O=C(O)C(Cl)(Cl)Cl | inactive | – |
| CC(C)(C)c1cc(O)ccc1O | inactive | – |
| Cn1sc(Cl)cc1=O | – | 109 µM (active) |
| CC(C)(OO)c1ccccc1 | – | 56.7 µM (active) |
| C[C@]12CCC(=O)C[C@@H]1CC[C@@H]1[C@@H]2CC[C@]2(C)[C@@H](O)CC[C@@H]12 | – | 91.2 µM (active) |
| CCCCCCCCc1ccc(O)cc1 | inactive | – |
